Results published in PubChem BioAssay.
Unmarked numbers belong to inactive results. For some assays here: Entries with a potency or affinity are not part of this list. Calls of active or inactive are those of the source. Unless noted, the rule behind the calls is not given here.

How the values were obtained:
[1] = antimalarial activity against Dd2 strain (AID 2302;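 active = growth inhibition above 50% at the single 2 µM test dose, taken to imply half-maximal potency below 2 µM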;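 note: 0% = DMSO untreated growth and 100% = chloroquine plus artemisinin killed control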); settings: P. falciparum Dd2 in RBCs, LDH growth readout, 72 h; at 2 µM; active compounds read high
[2] = human hepatoma cell viability loss – ATP luminescence, cytotoxicity control for P. falciparum antimalarial project, primary screen (AID 2303;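 active = inhibition above 50%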;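 note: 0% = DMSO wells and 100% = digitonin-killed cells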); settings: HepG2 viability, 24-48 h, at 10 µM, active compounds read high
[3] = target: L-lactate dehydrogenase (Plasmodium falciparum (isolate CDC / Honduras)) (UniProt Q27743); assay: PfLDH activity inhibition – cell lysate, 3D7 strain, counter-screen for P. falciparum growth inhibition project (AID 2304);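 note: 0% = vehicle and 100% = reference inhibitor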; settings: P. falciparum 3D7 crude extract, LDH APAD/NBT absorbance; at 2 µM; active compounds read high
[4] = inhibition of 3D7 malaria parasite growth – strain 3D7 (AID 2306);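 note: 0% = DMSO wells and 100% = chloroquine plus artemisinin control wells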; settings: P. falciparum 3D7 erythrocytic growth, LDH absorbance, 72 h; at 2 µM; active compounds read high
[5] = target: Calcium-dependent protein kinase 1 (Plasmodium falciparum (isolate 3D7)) (UniProt P62344); assay: PfCDPK1 kinase inhibitors, biochemical, TCAMS library (AID 1159585; cut-off not given, nearly all actives have IC50 up to about 0.98 µM;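 note: inhibitors leave more ATP so luminescence rises with inhibition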); settings: recombinant PfCDPK1, Kinase-Glo ATP depletion luminescence
[6] = target: Plasmodium falciparum protein kinase 6 (PK6, PF3D7_1337100) (UniProt Q8IDW1); assay: PfPK6 kinase inhibitors, biochemical, TCAMS library (AID 1159586); settings: recombinant PfPK6, Kinase-Glo ATP depletion luminescence
[7] = target: Protein kinase 7 (PK7), Plasmodium falciparum 3D7 (PF3D7_0213400) (UniProt Q7YTF7); assay: inhibition of Plasmodium PK7 catalytic activity – biochemical, TCAMS antimalarial set, Kinase-Glo luminescence (AID 1159587); settings: recombinant PfPK7, Kinase-Glo ATP depletion luminescence
[8] = target: Calcium-dependent protein kinase 4 (Plasmodium falciparum (isolate 3D7)) (UniProt Q8IBS5); assay: PfCDPK4 kinase inhibitors, biochemical, TCAMS library (AID 1159588; cut-off not given, nearly all actives have IC50 up to about 0.91 µM); settings: recombinant PfCDPK4, Kinase-Glo ATP depletion luminescence
Calcium-dependent protein kinase 4 (Plasmodium falciparum (isolate 3D7)), sequence (Q8IBS5 whole entry, looked up): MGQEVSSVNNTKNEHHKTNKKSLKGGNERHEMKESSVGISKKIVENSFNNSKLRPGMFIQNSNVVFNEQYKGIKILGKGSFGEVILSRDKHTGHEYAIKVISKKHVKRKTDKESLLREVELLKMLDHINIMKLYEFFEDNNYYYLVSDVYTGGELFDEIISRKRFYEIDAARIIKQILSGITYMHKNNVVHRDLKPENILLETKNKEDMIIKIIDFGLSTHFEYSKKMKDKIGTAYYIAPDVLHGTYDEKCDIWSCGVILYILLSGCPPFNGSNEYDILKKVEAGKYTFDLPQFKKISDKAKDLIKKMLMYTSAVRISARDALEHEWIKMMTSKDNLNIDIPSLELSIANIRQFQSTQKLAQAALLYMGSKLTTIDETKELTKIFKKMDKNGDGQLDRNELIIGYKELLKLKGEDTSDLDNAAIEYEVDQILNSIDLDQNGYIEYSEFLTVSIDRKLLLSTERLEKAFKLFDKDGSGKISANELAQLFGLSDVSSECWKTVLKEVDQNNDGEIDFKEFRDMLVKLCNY

Plasmodium falciparum protein kinase 6 (PK6, PF3D7_1337100), sequence (Q8IDW1 1-305): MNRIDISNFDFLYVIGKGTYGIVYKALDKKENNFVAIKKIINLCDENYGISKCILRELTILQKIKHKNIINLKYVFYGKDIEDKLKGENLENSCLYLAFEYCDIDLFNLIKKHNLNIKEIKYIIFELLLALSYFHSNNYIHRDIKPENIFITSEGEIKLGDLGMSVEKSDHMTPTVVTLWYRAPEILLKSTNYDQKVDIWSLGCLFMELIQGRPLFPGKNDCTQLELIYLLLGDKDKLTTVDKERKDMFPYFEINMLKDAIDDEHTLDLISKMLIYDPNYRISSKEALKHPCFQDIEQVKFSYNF
Protein kinase 7 (PK7), Plasmodium falciparum 3D7 (PF3D7_0213400), sequence (Q7YTF7 1-343): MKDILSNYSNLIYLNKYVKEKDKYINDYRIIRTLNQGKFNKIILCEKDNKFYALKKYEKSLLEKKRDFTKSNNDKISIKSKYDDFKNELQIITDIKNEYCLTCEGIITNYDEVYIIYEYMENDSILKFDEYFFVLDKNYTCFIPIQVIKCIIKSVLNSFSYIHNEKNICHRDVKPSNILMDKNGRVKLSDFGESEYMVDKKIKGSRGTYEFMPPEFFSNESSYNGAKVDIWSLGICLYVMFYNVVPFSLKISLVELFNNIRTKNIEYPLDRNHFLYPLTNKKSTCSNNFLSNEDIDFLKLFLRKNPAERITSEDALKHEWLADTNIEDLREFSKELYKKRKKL
L-lactate dehydrogenase (Plasmodium falciparum (isolate CDC / Honduras)), sequence (Q27743 whole entry, looked up): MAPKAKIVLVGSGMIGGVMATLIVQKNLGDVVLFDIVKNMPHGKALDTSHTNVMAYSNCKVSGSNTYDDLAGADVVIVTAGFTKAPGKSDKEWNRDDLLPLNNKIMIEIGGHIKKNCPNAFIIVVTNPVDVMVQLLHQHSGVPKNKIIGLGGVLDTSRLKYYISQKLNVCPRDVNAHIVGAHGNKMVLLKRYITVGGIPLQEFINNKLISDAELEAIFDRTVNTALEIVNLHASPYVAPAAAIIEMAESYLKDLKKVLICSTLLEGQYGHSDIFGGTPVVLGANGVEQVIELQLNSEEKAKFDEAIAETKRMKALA
Calcium-dependent protein kinase 1 (Plasmodium falciparum (isolate 3D7)), sequence (P62344 whole entry, looked up): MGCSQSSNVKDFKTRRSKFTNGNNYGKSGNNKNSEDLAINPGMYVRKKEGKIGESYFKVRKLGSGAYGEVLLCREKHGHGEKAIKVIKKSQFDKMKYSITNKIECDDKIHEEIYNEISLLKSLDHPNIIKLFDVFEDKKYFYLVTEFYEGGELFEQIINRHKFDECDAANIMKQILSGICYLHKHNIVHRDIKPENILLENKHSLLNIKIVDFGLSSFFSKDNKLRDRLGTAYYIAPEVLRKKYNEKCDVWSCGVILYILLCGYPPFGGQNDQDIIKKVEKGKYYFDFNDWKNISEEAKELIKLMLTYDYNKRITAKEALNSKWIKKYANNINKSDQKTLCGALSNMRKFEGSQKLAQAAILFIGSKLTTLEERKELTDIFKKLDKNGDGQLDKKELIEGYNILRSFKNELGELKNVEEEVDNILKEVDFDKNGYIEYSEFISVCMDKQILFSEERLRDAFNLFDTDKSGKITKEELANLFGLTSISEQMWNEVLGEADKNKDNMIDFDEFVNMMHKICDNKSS

| Structure (SMILES) | growth inhibition [1] | inhibition [2] | inhibition [3] [%] | growth inhibition [4] | outcome [5] | outcome [6] | outcome [7] | outcome [8] |
| --- | --- | --- | --- | --- | --- | --- | --- | --- |
| Cc1cc(N[C@@H](C)C(=O)Nc2ccccc2)nc(NCCc2ccc(F)cc2)n1 | 43% | 33% | -2 | 100% (active) | inactive | inactive | inactive | inactive |
| Cc1cc2cc(-c3ccc(CN)cc3)ccc2nc1N | 8% | 18% | 4 | 92% (active) | inactive | inactive | inactive | inactive |
| COc1ccc(O)c(C(=O)NCCc2ccc(OC)c(-c3ccc(C(C)(C)C)cc3)c2)c1 | 91% (active) | 11% | 5 | 88% (active) | inactive | inactive | inactive | inactive |
| CC(C)(C)Oc1ccc(NC(=O)c2ccccc2O)cc1 | 67% (active) | 4% | -6 | 86% (active) | inactive | inactive | inactive | inactive |
| Cn1nc(-c2ccc(NC(=O)Nc3cc(C(F)(F)F)ccc3F)cc2)c2cnc(NCCc3cnc[nH]3)nc21 | 56% (active) | 15% | -3 | 99% (active) | inactive | inactive | inactive | inactive |
| CN(C)C(=NCCCCCCN=C(NC(N)=NCc1ccc(Cl)c(Cl)c1)N(C)C)NC(N)=NCc1ccc(Cl)c(Cl)c1 | 99% (active) | 20% | -9 | 93% (active) | inactive | inactive | inactive | inactive |
| Cc1cc(Cl)c(S(=O)(=O)NC2CCCC2)cc1OCC(=O)NC1CCCCC1 | 91% (active) | 19% | -6 | 97% (active) | inactive | inactive | inactive | inactive |
| Cc1cc(N[C@@H](Cc2ccccc2)C(=O)NCc2cccs2)nc(Nc2ccccc2)n1 | 36% | 3% | -2 | 96% (active) | inactive | inactive | inactive | inactive |
| COc1ccc(OC)c2c1C[C@@H]1NC[C@H]2c2c(OC)ccc(OC)c21 | 3% | 2% | 1 | 99% (active) | inactive | inactive | inactive | inactive |
| CC(=O)OC[C@H]1O[C@@H](C#Cc2ccccc2)[C@H](OC(C)=O)[C@@H](OC(C)=O)[C@@H]1OC(C)=O | 90% (active) | 5% | 0 | 95% (active) | inactive | inactive | inactive | inactive |
| NC(=O)c1cc2nc(Nc3ccc(F)cc3)nc(Nc3ccc(S(N)(=O)=O)cc3)c2[nH]1 | 99% (active) | 2% | 4 | 101% (active) | inactive | inactive | inactive | inactive |
| Cc1cc(C(F)(F)F)n2nc(C(=O)N(C)Cc3cncn3Cc3ccc(F)cc3)cc2n1 | 96% (active) | -1% | 0 | 101% (active) | inactive | inactive | inactive | inactive |
| Cc1[nH]c2ccc(-c3ccc(OC(F)(F)F)cc3)cc2c(=O)c1C#N | 97% (active) | -5% | -9 | 98% (active) | inactive | inactive | inactive | inactive |
| CS(=O)(=O)N(CC(O)Cn1c2ccc(Cl)cc2c2cc(Cl)ccc21)c1ccccc1 (stereo not given) | 98% (active) | 2% | 0 | 101% (active) | inactive | inactive | inactive | inactive |
| O=C(c1cc2ccccc2o1)N1CCc2cc3nccc(N4CCN5CCC[C@H]5C4)c3cc21 | 101% (active) | 62% (active) | 2 | 99% (active) | inactive | inactive | inactive | inactive |
| CCCCCCN1CCC(NCc2cccc([N+](=O)[O-])c2)CC1 | 16% | -2% | 0 | 100% (active) | inactive | inactive | inactive | inactive |
| Cc1nc2ccccc2c(=O)n1N=Cc1ccccc1[N+](=O)[O-] | 26% | -8% | 3 | 94% (active) | inactive | inactive | inactive | inactive |
| CN(C)CCC1CCCc2ccc(NC(=O)Nc3ccc(-c4ccncc4)c4ccccc34)cc21 (stereo not given) | 27% | 34% | 6 | 89% (active) | inactive | inactive | inactive | inactive |
| CC1=C(C(=O)OC(C)C)C(c2ccccc2Cl)C2=C(CC(c3ccccc3)CC2=O)N1 (stereo not given) | 84% (active) | 15% | 1 | 93% (active) | inactive | inactive | inactive | inactive |
| Cc1cc(NN=Cc2ccc(F)cc2)c2cc(F)ccc2n1 | 61% (active) | 6% | -4 | 101% (active) | inactive | inactive | inactive | inactive |

| Structure (SMILES) | growth inhibition [1] | inhibition [2] | inhibition [3] [%] | growth inhibition [4] | outcome [5] | outcome [6] | outcome [7] | outcome [8] |
| --- | --- | --- | --- | --- | --- | --- | --- | --- |
| Fc1ccc2cc(C=Cc3ccncc3)[nH]c2c1 | 89% (active) | -10% | 0 | 100% (active) | inactive | inactive | inactive | inactive |
| Clc1cc(Br)ccc1-c1ccc(CNCC2CCNCC2)o1 | 39% | 100% (active) | 1 | 96% (active) | inactive | inactive | inactive | inactive |
| COc1ccc(CNCCCCCCNCc2ccc(OC)c3ccccc23)c2ccccc12 | 49% | 100% (active) | -5 | 102% (active) | inactive | inactive | inactive | inactive |
| COc1cccc(NC(=O)[C@H](C(C)C)n2c(=O)[nH]c3ccccc3c2=O)c1 | 100% (active) | -1% | -1 | 101% (active) | inactive | inactive | inactive | inactive |
| COc1ccc(NS(=O)(=O)c2ccc(C(=O)Nc3ccc(C(F)(F)F)cc3)cc2)cc1N1CCN(CC2CC2)CC1 | -5% | 15% | 1 | 92% (active) | inactive | inactive | inactive | inactive |
| Clc1ccc(CNCC2CCN(CC3CCCCC3)CC2)cc1Cl | 6% | 18% | 4 | 92% (active) | inactive | inactive | inactive | inactive |
| COc1ccccc1-n1c(-c2ccc3ccccc3c2)csc1=NC(=O)c1ccccc1 | 79% (active) | -6% | -1 | 93% (active) | inactive | inactive | inactive | inactive |
| O=C(Nc1cccc(F)c1)N[C@H]1CCN(CCCCCNC(=O)[C@@H]2C[C@H]2c2ccc(Cl)c(Cl)c2)C1 | 1% | 41% | -1 | 90% (active) | inactive | inactive | inactive | inactive |
| Cc1ccc(S(=O)(=O)/N=C(\N)NC(N)=O)cc1 | 2% | 26% | 1 | 94% (active) | inactive | inactive | inactive | inactive |
| CCCN(CCC)CC(O)COc1ccccc1C(=O)Nc1ccccc1 (stereo not given) | 95% (active) | 6% | -2 | 92% (active) | inactive | inactive | inactive | inactive |
| O=C(Nc1ccc2c(c1)OCCO2)c1cc(-c2cccnc2)nc2ccc(Cl)cc12 | 27% | 2% | -1 | 95% (active) | inactive | inactive | inactive | inactive |
| Cc1ccc(CNC(=O)[C@H](CC(C)C)Nc2cc(C)nc(NCC3CCCCC3)n2)cc1 | 44% | 6% | -2 | 96% (active) | inactive | inactive | inactive | inactive |
| CC(C)CN1CCN(c2nc(C#N)c3c(c2C(=S)NC2CCCCC2)CC(C)(C)OC3)CC1 | 99% (active) | -4% | -2 | 101% (active) | inactive | inactive | inactive | inactive |
| COc1cccc2cc(C(=O)N[C@@H](CC(C)C)C(=O)N[C@H](/C=N/N(C)C(=O)OC(C)(C)C)Cc3ccccc3)oc12 | 89% (active) | 5% | -3 | 99% (active) | inactive | inactive | inactive | inactive |
| CCCNCc1ccc(-c2ccc(CN(CCOC)C(=O)c3nn(-c4ccccc4)nc3C)cc2)nc1 | 71% (active) | 18% | 3 | 99% (active) | inactive | inactive | inactive | inactive |
| NC1=NC(Cc2ccccc2)N(c2ccc(Cl)cc2)C(N)=N1 (stereo not given) | 4% | 21% | -2 | 93% (active) | inactive | inactive | inactive | inactive |
| CN1CCN(CC(=O)Nc2cccc(-c3ccc(-c4nc5ccc(C(F)(F)F)cc5[nH]4)s3)c2)CC1 | 95% (active) | 36% | 1 | 102% (active) | inactive | inactive | inactive | inactive |
| Cc1cc(N2CCN(C)CC2)nc2ccc(NC(=O)Cc3cccc(C(F)(F)F)c3)cc12 | 51% (active) | 26% | 3 | 99% (active) | inactive | inactive | inactive | inactive |
| CCOc1ccc(-c2nonc2NC(=O)c2ccc(OC)cc2)cc1OCC | 77% (active) | -1% | -1 | 98% (active) | inactive | inactive | inactive | inactive |
| Cc1ccc(S(=O)(=O)c2nc(S(=O)(=O)c3ccccc3)sc2NCC2CCCO2)cc1 (stereo not given) | 17% | 4% | 0 | 88% (active) | inactive | inactive | inactive | inactive |
